Screening results from PubChem BioAssay.
Shown are actives, neighbours in structure and some others; about 4% of the full set was active somewhere.
tim23-1 inh = growth inhibitors of tim23-1 mutant yeast; S. cerevisiae tim23-1 growth, BacTiter-Glo luminescence, 24 h; inhibition, % at 20 µM; 1.3% of 330,000 active; AID 463212;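 active means growth inhibition of the mutant yeast at or above 50%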;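 further: temperature-sensitive mutant grown at 25 °C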
TIM10 inh = growth inhibitors of TIM10 yeast strain; S. cerevisiae TIM10 strain growth, BacTiter-Glo luminescence, 24 h; inhibition, % at 10 µM; 1.4% of 330,000 active;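 active means inhibition of 40% or more at the single tested concentration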;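 further: wild-type TIM10 isogenic control strain grown at permissive 25 °C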
tim10-1 inh = inhibits growth of tim10-1 mutant yeast. S. cerevisiae tim10-1 ts strain growth, BacTiter-Glo, 24 h. inhibition, % at 20 µM. 2.2% of 330,000 active. AID 463190;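 active means inhibition of at least 40%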;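 further: mutant grown at 25 °C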
NALP1 yeast inh = blocks the NALP1 inflammasome reconstituted in yeast. inhibition, % at 10 µM. S. cerevisiae NALP1/ASC/caspase-1 growth, X-gal OD620, 72 h. AID 2071. 0.61% of 280,000 active; in the data active means inhibition mostly above about 24%, no sharp cut-off; inactive means mostly below about 32%
NALP3 yeast inh = inhibitors of NALP3 inflammasome in yeast | Yeast reconstituted NLRP3/ASC/caspase-1, beta-gal luminescence, 24 h | inhibition, % at 10 µM | 0.39% of 330,000 active;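 active means inhibition of 50% or more; inactive means inhibition below 50%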
tim10 confirm = confirmation of TIM10 yeast growth inhibitors. S. cerevisiae tim10 strain growth, BacTiter-Glo luminescence, 24 h. shares compounds with TIM10 inh. inhibition, % at 10 µM. 63% of 4,600 active;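 active means inhibition of yeast growth at or above a set limit in either of two replicates at 10 µM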; further: this counterscreen used the strain with wild-type TIM10
Hits are given with their value; 0 = inactive; - = no result shown.

SMILES | tim23-1 inh | TIM10 inh | tim10-1 inh | NALP1 yeast inh | NALP3 yeast inh | tim10 confirm
Cc1[nH]c2ccccc2c1/C=N/Nc1nc(Nc2ccc(F)cc2)nc(N2CCOCC2)n1 | 0 | 53.4 | 0 | 0 | 0 | 34.3
CCN(CCNC(=O)C1CCCN(c2ncnc3c2nc2n3CCCCC2)C1)Cc1ccccc1 (stereo not drawn) | 0 | 71 | 0 | 0 | 0 | 0
COc1ccc(C(=O)C(C)OC(=O)CCN2C(=O)C3CC=CCC3C2=O)cc1 (stereo not drawn) | 0 | 0 | 0 | - | 0 | -
CCC(C)(C)C1CCC(=NNC(=S)Nc2cccnc2)CC1 (stereo not drawn) | 0 | 41 | 0 | 0 | 0 | 45
O=C(NCc1cn(-c2ccccc2)nc1-c1ccc(F)cc1)c1cccc([N+](=O)[O-])c1 | 0 | 41 | 0 | - | 0 | 0
O=C(NCc1cccnc1)C12CC3CC(CC(Cl)(C3)C1)C2 | 0 | 0 | 0 | 0 | 0 | -
CCC1C(c2ccccc2)N(C)C(c2ccccc2)CC1(O)c1ccccc1 (stereo not drawn) | 0 | 44 | 0 | 0 | 0 | 34
COc1cc(C2Nc3cccc4cccc(c34)N2)ccc1O | 0 | 0 | 0 | 0 | 0 | -
O=C(CCC(=O)Nc1nnc(C2CCCCC2)s1)NCc1ccccc1 | 0 | 54.8 | 0 | 0 | 0 | 0
Fc1ccc2nc(Nc3ccccc3)sc2c1 | 0 | 43 | 0 | 0 | 0 | 0
CC(NC(=O)/C(C#N)=C/c1ccc(Cl)c([N+](=O)[O-])c1)c1ccccc1 (stereo not drawn) | 0 | 63 | 0 | 0 | 0 | 57
O=C(c1ccc(F)cc1)c1ccc(CN2C(=O)c3ccccc3C2=O)o1 | 0 | 0 | 0 | 0 | 0 | -
O=C(Nc1ccc2nc(-c3ccco3)[nH]c2c1)c1ccco1 | 0 | 54 | 0 | 0 | 0 | 37
O=C1CCCN1CCC(=O)N1CCCC(N2CCN(c3ccccc3F)CC2)C1 (stereo not drawn) | 0 | 0 | 0 | 0 | 0 | -
COc1ccc(/C=C(\C#N)C(=O)Nc2cccc3ncccc23)cc1OC | 0 | 0 | 0 | - | 0 | -
Cn1cc(S(=O)(=O)N2CCCC2)cc1C(=O)NCCc1ccccc1 | 0 | 0 | 0 | 0 | 0 | -
C/C(=C\C(=O)OCC(=O)NCc1ccccc1)C(=O)OCC(=O)NCc1ccccc1 | 0 | 0 | 0 | 0 | 0 | -
CCC(NC(=O)CN1CCN(C(=O)c2cccs2)CC1)c1ccc(C)cc1 (stereo not drawn) | 0 | 0 | 0 | - | 0 | -
CC(C)(C)c1nc(NC(=O)Nc2ccccc2)sc1Br | 0 | 49.0 | 0 | 0 | 0 | 48.7
CCCNS(=O)(=O)c1ccc(OCC(=O)NCC2CCCO2)cc1 (stereo not drawn) | 0 | 0 | 0 | 0 | 0 | -
CC1CCN(C(=S)Nc2ccc(SC(F)F)cc2)CC1 | 0 | 0 | 0 | 0 | 0 | -
CN(C(=S)Nc1ccc(SC(F)F)cc1)C(c1ccccc1)c1ccccc1 | 0 | 42 | 0 | 0 | 0 | 40
COc1ccc(-c2cc3nc4n(c(=O)c3s2)CCCCC4)cc1 | 0 | 0 | 0 | 0 | 0 | -
O=C(Nc1ccc2nn(-c3ccccc3)nc2c1)c1ccco1 | 0 | 54 | 0 | 0 | 0 | 51
CCc1cc(C(=O)N2CCN(S(=O)(=O)c3ccccc3F)CC2)sc1C | 0 | 0 | 0 | - | 0 | -
SMILES | tim23-1 inh | TIM10 inh | tim10-1 inh | NALP1 yeast inh | NALP3 yeast inh | tim10 confirm
CC(=O)Nc1ccc(S(=O)(=O)N2CCN(S(=O)(=O)c3ccccc3)CC2)cc1 | 0 | 0 | 0 | 0 | 0 | -
O=c1c2[nH]c3ccccc3c2ncn1C1CCCCC1 | 0 | 0 | 0 | 0 | 0 | -
O=C(CSc1ncnc2ccccc12)c1ccc2c(c1)OCCO2 | 0 | 47 | 0 | 0 | 0 | 0
CC1=CC(C)(C)N(C(=O)c2ccccc2)c2ccc(C)cc21 | 0 | 46 | 0 | 0 | 0 | 0
COc1ccc(NC(=O)c2ccc(C)cc2)c[n+]1[O-] | - | - | - | 0 | - | -
CCOC(=O)N1CCC(NC(=O)c2ccc3c(c2)N=C(CC)c2cc(C)ccc2S3)CC1 | 0 | 0 | 0 | 0 | 0 | -
Cc1cc(Br)c(OCc2ccc(C(=O)N/N=C3\CC4CC=CC34)cc2)c(Br)c1 (stereo not drawn) | 0 | 42 | 0 | 0 | 0 | 44
O=[N+]([O-])c1ccc(N/N=C\c2cccn2-c2ccccc2)nc1 | 0 | 43 | 0 | 0 | 0 | 0
O=C1CC(c2ccccc2)=Nc2ccccc2N1Cc1ccccc1 | 0 | 40 | 0 | 0 | 0 | 0
O=C(/C=C/c1ccccc1Cl)N(c1ccccn1)C1CCCCC1 | 0 | 0 | 0 | 0 | 0 | -
